Records with an inconclusive call do not appear. Activity calls are given as the source filed them. The calls were made as follows: active = hit-call score of the fitted dose curve at least 0.9, where 1 is the maximum; inconclusive = response in the unintended direction; inactive = score below 0.9.
target: rat Thyrotropin Releasing Hormone Receptor (TRH), Trhr (gene 25570) (UniProt Q01717); test: NVS_GPCR_rTRH: NovaScreen (NVS) G Protein-Coupled Receptor Assay for rat Thyrotropin Releasing Hormone Receptor (TRH) (AID 2283329);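 also: hit means lower bound tracer signal versus DMSO baseline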
Sequence (Q01717 whole entry, looked up): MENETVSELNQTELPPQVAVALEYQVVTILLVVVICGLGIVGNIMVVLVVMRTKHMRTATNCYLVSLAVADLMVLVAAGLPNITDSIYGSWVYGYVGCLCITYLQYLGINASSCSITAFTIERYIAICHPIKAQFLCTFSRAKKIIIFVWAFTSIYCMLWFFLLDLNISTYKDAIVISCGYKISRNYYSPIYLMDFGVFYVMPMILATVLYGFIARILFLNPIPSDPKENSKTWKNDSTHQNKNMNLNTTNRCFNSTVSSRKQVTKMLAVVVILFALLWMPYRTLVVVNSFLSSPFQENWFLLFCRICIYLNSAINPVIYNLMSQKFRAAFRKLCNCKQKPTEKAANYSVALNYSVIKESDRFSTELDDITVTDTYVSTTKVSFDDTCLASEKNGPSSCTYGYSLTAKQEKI
Experimental: NVS_GPCR_rTRH is a biochemical, single-readout assay that uses extracted gene-proteins from Rat forebrain membranes in a tissue-based cell-free assay. Measurements were taken 4 hours after chemical dosing in a 48-well plate.NVS_GPCR_rTRH is one of one assay component(s) measured or calculated from the NVS_GPCR_rTRH assay. It is designed to make measurements of radioligand binding, a form of binding reporter, as detected with scintillation counting signals by Filter-based radiodetection technology.Data from the assay component NVS_GPCR_rTRH was analyzed into 1 assay endpoint. This assay endpoint, NVS_GPCR_rTRH, was analyzed in the positive analysis fitting direction relative to DMSO as the negative control and baseline of activity. Using a type of binding reporter, loss-of-signal activity can be used to understand changes in the binding as they relate to the gene Trhr. Furthermore, this assay endpoint can be referred to as a primary readout, because the performed assay has only produced 1 assay endpoint. To generalize the intended target to other relatable targets, this assay endpoint is annotated to the gpcr intended target family, where the subfamily is rhodopsin-like receptor.
Binding assays used specific radioligands (tritiated, iodinated) with non-radioactive competitive displacement ligands in agonist or antagonist protocols (as indicated) and various reference compounds and inhibitors to titrate specific binding to receptors and transporters. Most enzyme assays (CYPs, kinases, phosphatases, proteases, HDACs) used recombinant protein and specific substrates (fluorescence mostly, some colorimetric and radioactive) and inhibitors, followed by a biochemical separation of substrate and product. All assays for the biochemical HTS were initially run in duplicate at a single concentration (10 uM for CYP450 assays and 25 uM for all others). […] Each assay was run with positive and negative controls, and concurrent controls on every plate. The follow-up (secondary) screen tested active chemical-pairs in concentration series, as well as a few additional assays not tested in the primary screen, some selected negative inactives, and several cases re-run in the concentration series for confirmatory purposes.

Q: With `COc1ccc(C=O)cc1` as the molecule, how does the outcome read?
A: Its outcome is “inactive”.

Q: With `C=C(C)C(=O)[O][Sn]([CH2]CCC)([CH2]CCC)[CH2]CCC` as the molecule, how does the AC50 read?
A: Its AC50 is 20.3 µM (active).

Q: With `Clc1nc(Cl)nc(Cl)n1` as the molecule, how does the outcome read?
A: Its outcome is “inactive”.

Q: `COC(=O)c1sccc1S(=O)(=O)NC(=O)Nc1nc(C)nc(OC)n1` was tested. Which outcome did it give?
A: Its outcome is “inactive”.

Q: Which outcome does the source give for `C1CCC(NC2CCCCC2)CC1` here?
A: Its outcome is “inactive”.

Q: Which outcome does the source give for `Cc1ccc2ccccc2c1C` here?
A: The outcome was “inactive”.

Q: `C[C@]12CC[C@H](O)CC1=CC[C@@H]1[C@@H]2CC[C@]2(C)C(=O)CC[C@@H]12` was tested. Which outcome did it give?
A: The outcome was “inactive”.

Q: With `O=C(OC1CCCCC1)c1ccccc1C(=O)OC1CCCCC1` as the molecule, how does the outcome read?
A: Its outcome is “inactive”.

Q: With `Cl/C=C/Cl` as the molecule, how does the outcome read?
A: Its outcome is “inactive”.

Q: With `CC(C)c1cccc(C(C)C)c1O` as the molecule, how does the outcome read?
A: The outcome was “inactive”.

Q: For `O=c1[nH]c(=O)[nH]c(=O)[nH]1`, which outcome is on record?
A: The outcome was “inactive”.

Q: For `ClCC(Cl)CCl`, which outcome is on record?
A: Its outcome is “inactive”.

Q: Which outcome does the source give for `C[C@H]1CCCC(=O)CCC/C=C/c2cc(O)cc(O)c2C(=O)O1` here?
A: The outcome was “inactive”.

Q: How did the outcome turn out when `Oc1cccc2cccnc12` was run?
A: The outcome was “inactive”.

Q: With `CC(C)C1CCC(Cc2ccc(Cl)cc2)C1(O)Cn1cncn1` (stereo not drawn) as the molecule, how does the outcome read?
A: The outcome was “inactive”.

Q: With `COP(=O)(OC)O/C(=C\Cl)c1cc(Cl)c(Cl)cc1Cl` as the molecule, how does the outcome read?
A: Its outcome is “inactive”.

Q: `Cc1ccccc1C(=O)Nc1cccc(OC(C)C)c1` was tested. Which outcome did it give?
A: Its outcome is “inactive”.

Q: `O=[N+]([O-])c1ccc(O)c([N+](=O)[O-])c1` was tested. Which outcome did it give?
A: The outcome was “inactive”.

Source: PubChem BioAssay (EPA / NIEHS)
